High-throughput results: PubChem BioAssay, Pan Lab, Icahn School of Medicine at Mount Sinai
ROC1-CUL1 inh: inhibitors of human ROC1-CUL1 ubiquitin ligase activity; inhibition, % at 10 µM; E3 ubiquitin-protein ligase RBX1 (Homo sapiens) + Cullin-1 (Homo sapiens), P62877+Q13616; actives 0.6% (n = 140,000); in vitro K48 di-Ub FRET, acceptor:donor ratio, 45 min; in the data active = inhibition above about 25%
Target sequence (P62877 whole entry, looked up): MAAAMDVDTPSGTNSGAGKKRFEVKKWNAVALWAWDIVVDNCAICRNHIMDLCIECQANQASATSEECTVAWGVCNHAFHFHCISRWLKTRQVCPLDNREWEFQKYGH
Target sequence (Q13616 whole entry, looked up): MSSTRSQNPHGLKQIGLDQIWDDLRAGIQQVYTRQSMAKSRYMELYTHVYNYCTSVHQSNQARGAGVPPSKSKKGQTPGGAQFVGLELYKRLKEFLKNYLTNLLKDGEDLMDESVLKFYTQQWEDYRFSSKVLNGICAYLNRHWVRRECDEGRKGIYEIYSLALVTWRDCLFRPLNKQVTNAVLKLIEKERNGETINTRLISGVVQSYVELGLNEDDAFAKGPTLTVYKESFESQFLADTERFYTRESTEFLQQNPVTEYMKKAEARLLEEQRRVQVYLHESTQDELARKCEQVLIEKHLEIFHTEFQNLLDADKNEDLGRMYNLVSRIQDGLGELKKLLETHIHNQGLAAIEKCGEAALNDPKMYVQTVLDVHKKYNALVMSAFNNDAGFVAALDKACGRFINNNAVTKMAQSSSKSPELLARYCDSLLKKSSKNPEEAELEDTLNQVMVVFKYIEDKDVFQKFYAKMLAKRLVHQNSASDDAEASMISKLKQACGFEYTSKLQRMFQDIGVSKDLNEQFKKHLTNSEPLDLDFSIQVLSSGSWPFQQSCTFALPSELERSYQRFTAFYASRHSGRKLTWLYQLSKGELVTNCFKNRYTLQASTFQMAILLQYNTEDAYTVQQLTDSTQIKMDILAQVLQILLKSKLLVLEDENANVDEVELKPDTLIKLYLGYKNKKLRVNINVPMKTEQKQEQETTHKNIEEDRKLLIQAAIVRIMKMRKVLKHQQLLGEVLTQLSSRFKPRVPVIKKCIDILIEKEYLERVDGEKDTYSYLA
Hits are given with their value; . = inactive. Only a selection was taken, and hits are over-represented in it overall.

SMILES	ROC1-CUL1 inh
CC(C)n1cc(NC(=O)c2ccc(C3CCCN3)s2)nn1 (stereo not given)	.
CCN1CC=C2C(C#N)C(=N)C(C#N)(C#N)C(c3cc(OC)c(OC)c(OC)c3)C2C1 (stereo not given)	.
NC(=O)c1ccc(NC(=O)NC2CCCCC2)cc1	.
CCNC(=O)C1CCN(Cc2ccccc2C)CC1	.
CN1c2cccc3cccc(c23)N(C)C1c1cccs1	78
Cc1ccc2nc(/C(C#N)=C/c3coc4ccccc4c3=O)[nH]c2c1	26
CCc1ccc(N2NC(=O)/C(=C\c3cccs3)C2=O)cc1	.
CC1=NNC(=O)C1N=Nc1c(C)n(C)n(-c2ccccc2)c1=O (stereo not given)	39
O=C1Oc2ccccc2C(=O)C1C(=O)c1ccccc1 (stereo not given)	.
O=C(COc1ccc(Cl)cc1Cl)Nc1cccc(O)c1	.
O=C1NC(=S)N(c2cccc(Cl)c2Cl)C(=O)/C1=C/c1cn(Cc2ccc3ccccc3c2)c2ccccc12	.
COc1cccc(NC(=O)Cc2nnc(SCC(=O)Nc3cccc(SC)c3)n2C)c1	.
COc1ccc(CC(=O)Nc2ccc(S(=O)(=O)Nc3cc(OC)nc(OC)n3)cc2)cc1	35
CCOCC(=O)Nc1ccccc1C(=O)OC	.
CCn1ncc(CN2CCCC2C(=O)Nc2ccc(-c3cscn3)cc2)c1C (stereo not given)	.
Nc1cc(S(=O)(=O)O)c(N)c2ccc(S(=O)(=O)O)cc12	101
Cc1c(C(=O)Nc2ccccc2)nnn1-c1ccccc1	.
O=C1NN(c2ccc(I)cc2)C(=O)/C1=C\c1cc(Br)ccc1O	28.9
COc1cccc(/C=C2\CCC(=C3SCCS3)C2=O)c1	.
CCCN1C(=O)/C(=C\c2ccc(-c3cc(C(=O)O)ccc3C)o2)C(=O)N(c2ccccc2)C1=S	45
Cn1ccnc1SCCNC(=O)c1cn(CCN2CCCCC2)nn1	.
CC(=O)N1CC(C)C(=S)Nc2ccccc21 (stereo not given)	.
N#Cc1c(N)nc(SCC(=O)c2ccc(O)c(O)c2)c(C#N)c1-c1ccc(OCc2ccccc2)cc1	.
Fc1ccc(CN2CCOc3ccc(CN4CCC(Oc5cccnc5)CC4)cc3C2)cc1	.
COc1ccc(CCN2CCCC(CN(C)C(=O)c3cc(F)cc(F)c3)C2)cc1 (stereo not given)	.
SMILES	ROC1-CUL1 inh
CCOC(=O)c1nn(-c2ccccc2)c(=O)c2c(N)scc12	.
COc1cc(CNc2ccc(O)cc2)cc(Cl)c1OCc1ccc(Cl)cc1	.
CC1=C(C#N)c2nc(N)c(C#N)c(C)c2/C1=C\c1ccc(OCc2cccc(C(=O)O)c2)cc1	98
Cc1ccc(C2C(C(=O)c3cc4ccccc4o3)C(=O)C(=O)N2c2nnc(SCc3cccc4ccccc34)s2)cc1 (stereo not given)	.
CC(=O)Cc1ccccc1/C=C1\OC(=O)c2ccccc21	.
O=C(NCC1Cc2cc(-c3ccsc3)cc(Cl)c2O1)[C@H]1C[C@@H]2C=C[C@H]1C2 (stereo not given in full)	.
Cc1c(CC(=O)NCc2ccon2)c2c(n1CC1CCCO1)CCCC2=O (stereo not given)	.
Cc1ccc(OC(C)C(=O)NCc2ccccn2)cc1 (stereo not given)	.
COc1ccccc1/C=C1\Oc2cccc(OC)c2C1=O	.
CCOC(=O)C1(C)CC(=Nc2ccc(OC)cc2)C(=O)N1c1ccccc1 (stereo not given)	.
O=C(Nc1ccc(I)cc1Cl)c1cncc(Br)c1	.
Clc1ccccc1C1NCCS1 (stereo not given)	31
CC(C)CCn1c(C(C)C)nc([N+](=O)[O-])c1Sc1ccccc1	.
CC12CN3CC(C)(CN(C1)C3c1ccccc1Cl)C2O (stereo not given)	.
COc1cc(NS(=O)(=O)c2ccc(NC(=O)Nc3cccc(Cl)c3)cc2)nc(OC)n1	.
CCOc1ccc(NC(=S)NCCCO)cc1	.
CCOc1ccc(N=C2NC(=O)/C(=C/c3cc(Br)c(OC)c(OC)c3)S2)cc1	.
CC1CCc2c(sc3ncnc(N4CC(C)OC(C)C4)c23)C1 (stereo not given)	.
Cc1ccc(NC(=O)C2CC(=O)N(c3ccc(OCc4ccccc4)cc3)C2)cc1C (stereo not given)	.
Nc1nccc(N2CCC(C3CCN(Cc4cccnc4)CC3)C2)n1 (stereo not given)	.
CN(C)c1cc(N/N=C/c2ccc(OCc3ccc(F)cc3)cc2)nc(N(C)C)n1	.
Cc1ccc(-c2cc(C(=O)Nc3ccccc3C(N)=O)c3ccccc3n2)o1	.
CCc1ccc(O)c(NC(=S)NC(=O)c2cccc(Br)c2)c1	.
CCN=C1CC=CC=C(C(=O)/C=C/c2ccc(Cl)cc2)C1=O	79
COc1cc(/C=C2\C(=O)NN(c3ccc(C)cc3)C2=O)cc(OC)c1OC	.
SMILES	ROC1-CUL1 inh
COc1ccc(/C=N/Nc2nc3c(s2)CCCC3)cc1	55
O=C1C(=O)N(c2nnc(SCc3ccc(F)cc3)s2)C(c2cccc(Oc3ccccc3)c2)C1C(=O)c1cc2ccccc2o1 (stereo not given)	41
O=C1C(=O)N(c2nnc(SCc3ccccc3F)s2)C(c2ccc(F)cc2)C1C(=O)c1cc2ccccc2o1 (stereo not given)	.
CCN(CC)c1ccc(/C=C2/C(=O)NN(c3cccc(Br)c3)C2=O)cc1	.
Cc1cc(C)n(C(=O)/C=C/c2ccc(Cl)cc2Cl)n1	.
O=C(O)c1ccccc1SC1C(=O)Oc2ccccc2C1=O (stereo not given)	46
CCCC1CCc2c(sc(NC(=O)c3cc(C)on3)c2C(N)=O)C1 (stereo not given)	.
COc1cc(C2C(C(=O)c3cc4ccccc4o3)C(=O)C(=O)N2c2nc3c(C)cc(C)cc3s2)ccc1OCc1ccccc1 (stereo not given)	.
Nc1c(C(=O)Nc2ccccc2Br)sc2ncccc12	.
C=CCN1C(=O)C(C=Nc2ccc(Cl)cc2C(=O)c2ccccc2)C(=O)N(CCCC)C1=O (stereo not given)	.
CCOc1ccc(-c2cn3c(n2)sc2cc(C(=O)NCCCN4CCCCC4)ccc23)cc1	.
COc1ccc(C(=O)Oc2ccc(/C=c3/sc4n(c3=O)C(c3ccccc3Cl)C3=C(N=4)c4ccccc4CC3)cc2)cc1 (stereo not given)	.
O=C(CN1C(=O)S/C(=C/c2cccc(F)c2)C1=O)Nc1ccccc1	.
O=C1NN(c2ccc(Cl)cc2)C(=O)/C1=C/c1ccc2c(c1)OCO2	.
COc1ccc(C=C2C(=O)c3ccccc3C2=O)cc1O	.
O=C(Nc1cccc(N2CCC(NCCOc3cccnc3)CC2)c1)c1cccc(C(F)(F)F)c1	.
Cc1[nH]n(-c2ccccc2)c(=O)c1C1=c2ccc(Cl)c(C)c2=NC1=O	.
NN1C(=O)/C(=C\c2ccc(O)cc2)SC1=S	.
CCCCCCCC1=NN2C(=N)/C(=C/c3ccccc3C)C(=O)N=C2S1	.
O=C1NN(c2ccccc2)C(=O)/C1=C/c1ccccc1	.
CCc1c(C(=O)N2CCN(c3ccc(F)cc3)CC2)csc1C	.
O=C1CSC2(C(=O)Nc3ccccc32)N1c1ccc(Br)cc1 (stereo not given)	.
OCc1ccc(CN2CCC(C3CCN(c4ncccn4)CC3)C2)o1 (stereo not given)	.
Cc1ccccc1CN1CCC(C(=O)Nc2ccccc2F)CC1	.
